We go through one sequence from publication PMC7862700, “An all-to-all approach to the identification of sequence-specific readers for epigenetic DNA modifications on cytosine”.

Holding throughout (test): DAPPL (digital affinity profiling via proximity ligation, sequencing); 10 mM Tris-HCl pH 7.5, 50 mM NaCl, 1 mM DTT, 4% glycerol, room temperature, 30 min; GST-TFs on glutathione beads, 16-mer random dsDNA library, 0.1% formaldehyde crosslink after washing; high values mean tight binding
Experiment [1] deals with T1, FLI1 (Homo sapiens, UniProt Q01543 1-452).
T1 sequence: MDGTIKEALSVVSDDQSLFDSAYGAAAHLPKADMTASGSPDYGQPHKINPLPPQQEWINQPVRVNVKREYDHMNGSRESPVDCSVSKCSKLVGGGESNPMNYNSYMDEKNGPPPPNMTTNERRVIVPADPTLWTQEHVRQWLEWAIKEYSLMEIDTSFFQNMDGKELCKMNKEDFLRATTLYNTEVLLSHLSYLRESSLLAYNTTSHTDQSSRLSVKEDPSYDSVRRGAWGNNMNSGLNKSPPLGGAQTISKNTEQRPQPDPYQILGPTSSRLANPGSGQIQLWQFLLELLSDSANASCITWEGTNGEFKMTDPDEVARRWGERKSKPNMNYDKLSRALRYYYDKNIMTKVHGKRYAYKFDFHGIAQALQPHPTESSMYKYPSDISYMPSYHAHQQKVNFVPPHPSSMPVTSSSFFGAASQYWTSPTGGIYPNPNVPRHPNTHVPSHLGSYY
Particulars: protein: recombinant; tags: N-terminal GST; dsDNA, one strand shown. The method in brief: (§1)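 Beads coated with glutathione captured GST-fused human transcription factors that had been expressed in yeast, and the factors were then given DNA barcodes and pooled with a tag-only sample. The pools were incubated with 200 nmole of a random double-stranded 16-mer DNA library in Tris/NaCl/DTT/glycerol buffer for 30 min at room temperature, washed, crosslinked with 0.1% formaldehyde and proximity-ligated with BsaI/T4 ligase at 37 °C for 1 h. PCR amplification and Illumina NextSeq500 sequencing came last. Binding signal is each hexamer's read frequency for a factor divided by its frequency for the tag-only sample.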

Experiment [2] concerns the target T2, ELK1 (Homo sapiens, UniProt P19419 1-428).
T2 sequence: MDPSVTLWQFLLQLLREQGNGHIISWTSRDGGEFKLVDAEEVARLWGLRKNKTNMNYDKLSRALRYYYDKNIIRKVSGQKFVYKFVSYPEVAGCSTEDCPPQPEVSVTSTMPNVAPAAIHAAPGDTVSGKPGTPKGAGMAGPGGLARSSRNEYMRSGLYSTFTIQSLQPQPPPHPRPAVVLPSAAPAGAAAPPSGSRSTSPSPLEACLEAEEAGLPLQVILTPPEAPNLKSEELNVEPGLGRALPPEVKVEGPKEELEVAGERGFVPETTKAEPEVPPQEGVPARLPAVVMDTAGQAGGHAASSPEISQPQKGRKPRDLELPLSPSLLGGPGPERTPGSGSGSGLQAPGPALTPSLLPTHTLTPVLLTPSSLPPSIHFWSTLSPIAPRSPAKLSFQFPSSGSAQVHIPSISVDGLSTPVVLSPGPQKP
Particulars: protein: recombinant; tags: N-terminal GST; dsDNA, one strand shown. In short, it runs like this:
as §1

Experiment [3] deals with T3, GABPA (Homo sapiens, UniProt Q06546 1-454).
T3 sequence: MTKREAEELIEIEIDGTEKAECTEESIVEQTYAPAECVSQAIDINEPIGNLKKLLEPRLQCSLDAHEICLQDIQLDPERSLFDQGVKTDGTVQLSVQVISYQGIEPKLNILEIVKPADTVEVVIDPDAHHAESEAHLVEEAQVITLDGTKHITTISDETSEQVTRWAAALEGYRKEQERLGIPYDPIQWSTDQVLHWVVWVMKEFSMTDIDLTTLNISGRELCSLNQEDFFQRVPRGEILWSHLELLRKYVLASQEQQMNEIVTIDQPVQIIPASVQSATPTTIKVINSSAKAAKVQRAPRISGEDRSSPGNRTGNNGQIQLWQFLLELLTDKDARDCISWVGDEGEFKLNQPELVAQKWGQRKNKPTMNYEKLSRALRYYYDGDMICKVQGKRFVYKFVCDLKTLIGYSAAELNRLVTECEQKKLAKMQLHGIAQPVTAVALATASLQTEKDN
Particulars: protein: recombinant; tags: N-terminal GST; dsDNA, one strand shown. The method in brief: as §1

Experiment [4] concerns the target T4, ERG (Homo sapiens, UniProt P11308 1-479).
T4 sequence: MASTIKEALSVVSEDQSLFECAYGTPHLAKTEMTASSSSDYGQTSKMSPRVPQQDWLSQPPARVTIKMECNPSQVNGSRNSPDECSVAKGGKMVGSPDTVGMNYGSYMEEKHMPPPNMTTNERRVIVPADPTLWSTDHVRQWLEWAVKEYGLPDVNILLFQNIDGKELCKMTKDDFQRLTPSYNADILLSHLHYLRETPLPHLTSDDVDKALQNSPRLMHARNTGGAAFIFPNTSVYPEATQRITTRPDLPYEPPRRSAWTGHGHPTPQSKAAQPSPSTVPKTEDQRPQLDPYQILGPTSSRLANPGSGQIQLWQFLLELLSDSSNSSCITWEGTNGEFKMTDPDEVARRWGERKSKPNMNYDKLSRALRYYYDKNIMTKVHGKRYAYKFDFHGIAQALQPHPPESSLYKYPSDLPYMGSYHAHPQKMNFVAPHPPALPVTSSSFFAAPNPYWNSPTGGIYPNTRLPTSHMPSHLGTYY
The conditions noted are these: protein: recombinant; tags: N-terminal GST; dsDNA, one strand shown. In short, it runs like this: as §1

In experiment [5] the target is ELF1 (Homo sapiens, UniProt P32519 1-619). The conditions noted are these: protein: recombinant; tags: N-terminal GST; dsDNA, one strand shown. In short, it runs like this:
as §1

Experiment [6] concerns the target T5, EHF (Homo sapiens, UniProt Q9NZC4 1-300).
T5 sequence: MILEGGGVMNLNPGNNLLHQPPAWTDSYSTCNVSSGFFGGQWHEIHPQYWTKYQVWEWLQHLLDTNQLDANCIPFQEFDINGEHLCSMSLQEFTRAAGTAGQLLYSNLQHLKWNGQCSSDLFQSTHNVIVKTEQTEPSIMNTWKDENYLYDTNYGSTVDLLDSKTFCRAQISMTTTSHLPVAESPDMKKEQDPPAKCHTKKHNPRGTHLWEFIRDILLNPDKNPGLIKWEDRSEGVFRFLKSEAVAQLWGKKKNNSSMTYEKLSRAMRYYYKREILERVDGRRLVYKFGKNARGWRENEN
Particulars: protein: recombinant; tags: N-terminal GST; dsDNA, one strand shown. In short, it runs like this: as §1

For experiment [7], the target named is T6, ELK3 (Homo sapiens, UniProt P41970 1-407).
T6 sequence: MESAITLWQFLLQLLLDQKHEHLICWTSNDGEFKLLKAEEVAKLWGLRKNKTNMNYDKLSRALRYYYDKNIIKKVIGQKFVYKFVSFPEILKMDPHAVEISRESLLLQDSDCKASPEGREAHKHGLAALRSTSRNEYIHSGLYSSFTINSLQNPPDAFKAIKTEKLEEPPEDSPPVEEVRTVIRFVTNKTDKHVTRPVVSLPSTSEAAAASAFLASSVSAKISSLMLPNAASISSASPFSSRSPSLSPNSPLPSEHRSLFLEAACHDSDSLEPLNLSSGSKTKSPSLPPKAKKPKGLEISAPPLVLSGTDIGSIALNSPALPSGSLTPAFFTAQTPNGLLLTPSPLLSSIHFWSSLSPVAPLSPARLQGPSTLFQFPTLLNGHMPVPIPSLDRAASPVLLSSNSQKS
Particulars: protein: recombinant; tags: N-terminal GST; dsDNA, one strand shown. The method in brief: as §1

The target of experiment [8] is ETV5 (Homo sapiens, UniProt P41161 1-510). The conditions noted are these: protein: recombinant; tags: N-terminal GST; dsDNA, one strand shown. The method in brief:
as §1

For experiment [9], the target named is HSF1 (Homo sapiens, UniProt Q00613 1-529). The conditions noted are these: protein: recombinant; tags: N-terminal GST; chain copies: 3; dsDNA, one strand shown. In short, it runs like this:
as §1

The target of experiment [10] is T7, SPIC (Homo sapiens, UniProt Q8N5J4 1-248).
T7 sequence: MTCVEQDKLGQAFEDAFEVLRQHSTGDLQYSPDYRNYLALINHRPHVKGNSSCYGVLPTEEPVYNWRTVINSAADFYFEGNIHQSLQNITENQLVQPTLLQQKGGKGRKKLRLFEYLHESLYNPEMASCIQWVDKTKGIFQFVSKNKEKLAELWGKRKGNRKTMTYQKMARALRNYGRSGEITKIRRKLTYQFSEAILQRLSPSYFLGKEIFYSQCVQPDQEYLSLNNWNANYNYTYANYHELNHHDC
The conditions noted are these: protein: recombinant; tags: N-terminal GST; dsDNA, one strand shown. In short, it runs like this: as §1

Experiment [11] addresses ELF4 (Homo sapiens, UniProt Q99607 1-663). Particulars: protein: recombinant; tags: N-terminal GST; dsDNA, one strand shown. In short, it runs like this: as §1
For experiment [12], the target named is T8, ETV2 (Homo sapiens, UniProt O00321 1-342).
T8 sequence: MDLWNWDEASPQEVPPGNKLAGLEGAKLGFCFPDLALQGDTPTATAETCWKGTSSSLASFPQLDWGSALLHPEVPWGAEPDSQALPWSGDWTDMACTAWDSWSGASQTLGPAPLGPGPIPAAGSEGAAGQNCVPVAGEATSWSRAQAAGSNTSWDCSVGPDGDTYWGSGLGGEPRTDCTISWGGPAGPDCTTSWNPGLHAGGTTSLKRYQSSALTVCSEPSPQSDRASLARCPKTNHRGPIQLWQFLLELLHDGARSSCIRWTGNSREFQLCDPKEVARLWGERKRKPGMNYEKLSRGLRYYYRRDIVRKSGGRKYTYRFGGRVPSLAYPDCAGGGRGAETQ
Particulars: protein: recombinant; tags: N-terminal GST; dsDNA, one strand shown. In short, it runs like this:
as §1

Experiment [13] deals with T9, ELF3 (Homo sapiens, UniProt P78545 1-371).
T9 sequence: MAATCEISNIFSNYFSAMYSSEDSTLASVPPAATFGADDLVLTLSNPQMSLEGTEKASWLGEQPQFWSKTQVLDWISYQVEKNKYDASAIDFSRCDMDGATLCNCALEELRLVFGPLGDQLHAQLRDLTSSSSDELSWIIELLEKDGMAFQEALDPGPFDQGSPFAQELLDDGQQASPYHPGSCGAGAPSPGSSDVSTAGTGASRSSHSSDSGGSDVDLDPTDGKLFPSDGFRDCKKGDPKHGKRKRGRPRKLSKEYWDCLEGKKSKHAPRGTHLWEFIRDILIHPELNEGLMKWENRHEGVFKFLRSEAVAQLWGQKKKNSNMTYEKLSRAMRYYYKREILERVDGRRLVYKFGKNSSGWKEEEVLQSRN
Particulars: protein: recombinant; tags: N-terminal GST; dsDNA, one strand shown. In short, it runs like this: as §1

The target in experiment [14] is ETV1 (Homo sapiens, UniProt P50549 1-477). The conditions noted are these: protein: recombinant; tags: N-terminal GST; dsDNA, one strand shown. The method in brief: as §1
Chain of ETV1 (P50549 whole entry): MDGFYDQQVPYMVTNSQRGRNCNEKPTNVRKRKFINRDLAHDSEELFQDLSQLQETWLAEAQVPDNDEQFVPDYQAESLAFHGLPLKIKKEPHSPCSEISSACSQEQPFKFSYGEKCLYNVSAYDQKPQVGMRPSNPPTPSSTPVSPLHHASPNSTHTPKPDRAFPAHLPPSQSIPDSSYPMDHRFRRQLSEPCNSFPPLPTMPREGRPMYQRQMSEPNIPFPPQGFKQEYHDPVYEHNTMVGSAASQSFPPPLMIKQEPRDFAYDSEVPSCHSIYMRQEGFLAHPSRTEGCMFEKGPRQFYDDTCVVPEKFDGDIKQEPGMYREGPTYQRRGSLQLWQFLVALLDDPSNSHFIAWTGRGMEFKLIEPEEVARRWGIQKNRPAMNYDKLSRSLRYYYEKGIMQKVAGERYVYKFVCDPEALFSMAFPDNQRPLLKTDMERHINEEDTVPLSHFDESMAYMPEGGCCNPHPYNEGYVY

Chain of ELF1 (P32519 whole entry): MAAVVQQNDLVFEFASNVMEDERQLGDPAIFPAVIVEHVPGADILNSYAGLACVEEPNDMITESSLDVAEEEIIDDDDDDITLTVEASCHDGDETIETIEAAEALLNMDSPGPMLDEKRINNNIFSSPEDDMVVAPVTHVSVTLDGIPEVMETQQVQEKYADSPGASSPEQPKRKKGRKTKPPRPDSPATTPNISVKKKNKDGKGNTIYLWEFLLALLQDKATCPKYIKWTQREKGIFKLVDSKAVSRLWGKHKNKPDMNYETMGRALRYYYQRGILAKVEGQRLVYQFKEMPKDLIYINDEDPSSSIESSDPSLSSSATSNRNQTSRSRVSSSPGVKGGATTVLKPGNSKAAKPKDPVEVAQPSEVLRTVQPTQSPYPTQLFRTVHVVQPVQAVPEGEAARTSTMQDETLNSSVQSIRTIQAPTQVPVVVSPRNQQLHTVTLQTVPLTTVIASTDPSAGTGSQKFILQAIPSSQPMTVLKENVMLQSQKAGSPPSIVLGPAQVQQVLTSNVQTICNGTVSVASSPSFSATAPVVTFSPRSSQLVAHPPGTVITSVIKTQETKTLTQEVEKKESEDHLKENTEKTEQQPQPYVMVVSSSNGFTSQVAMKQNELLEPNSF
Chain of ELF4 (Q99607 whole entry): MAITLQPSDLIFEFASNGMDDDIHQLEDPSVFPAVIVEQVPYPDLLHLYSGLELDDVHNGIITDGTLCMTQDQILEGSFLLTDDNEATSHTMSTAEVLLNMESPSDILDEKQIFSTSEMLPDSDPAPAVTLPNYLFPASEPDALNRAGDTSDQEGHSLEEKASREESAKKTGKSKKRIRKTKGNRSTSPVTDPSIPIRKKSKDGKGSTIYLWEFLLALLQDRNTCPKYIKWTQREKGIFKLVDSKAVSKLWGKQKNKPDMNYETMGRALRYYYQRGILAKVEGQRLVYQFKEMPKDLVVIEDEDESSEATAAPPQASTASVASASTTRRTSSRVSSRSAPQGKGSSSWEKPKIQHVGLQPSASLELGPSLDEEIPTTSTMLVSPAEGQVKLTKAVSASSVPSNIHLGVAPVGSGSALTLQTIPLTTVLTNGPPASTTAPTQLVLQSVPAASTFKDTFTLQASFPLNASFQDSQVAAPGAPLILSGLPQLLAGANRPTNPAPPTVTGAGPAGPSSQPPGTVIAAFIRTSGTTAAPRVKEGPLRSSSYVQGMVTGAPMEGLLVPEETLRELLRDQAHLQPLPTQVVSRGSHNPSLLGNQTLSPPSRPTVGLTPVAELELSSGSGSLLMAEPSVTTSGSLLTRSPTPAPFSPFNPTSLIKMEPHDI
Chain of HSF1 (Q00613 whole entry): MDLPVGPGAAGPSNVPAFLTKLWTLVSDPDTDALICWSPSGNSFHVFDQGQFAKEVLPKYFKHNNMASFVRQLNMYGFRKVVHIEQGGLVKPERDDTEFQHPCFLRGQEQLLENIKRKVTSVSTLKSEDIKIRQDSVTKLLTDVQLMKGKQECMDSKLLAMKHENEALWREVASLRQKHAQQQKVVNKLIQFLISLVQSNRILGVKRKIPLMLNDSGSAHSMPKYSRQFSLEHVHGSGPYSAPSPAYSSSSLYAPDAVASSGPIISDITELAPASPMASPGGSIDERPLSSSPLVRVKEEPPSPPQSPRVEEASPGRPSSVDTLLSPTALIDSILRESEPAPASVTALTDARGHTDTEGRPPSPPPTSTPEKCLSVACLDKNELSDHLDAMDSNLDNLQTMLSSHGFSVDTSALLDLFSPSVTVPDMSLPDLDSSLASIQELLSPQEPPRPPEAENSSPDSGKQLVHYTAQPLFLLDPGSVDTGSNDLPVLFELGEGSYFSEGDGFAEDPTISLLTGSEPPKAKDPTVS
Chain of ETV5 (P41161 whole entry): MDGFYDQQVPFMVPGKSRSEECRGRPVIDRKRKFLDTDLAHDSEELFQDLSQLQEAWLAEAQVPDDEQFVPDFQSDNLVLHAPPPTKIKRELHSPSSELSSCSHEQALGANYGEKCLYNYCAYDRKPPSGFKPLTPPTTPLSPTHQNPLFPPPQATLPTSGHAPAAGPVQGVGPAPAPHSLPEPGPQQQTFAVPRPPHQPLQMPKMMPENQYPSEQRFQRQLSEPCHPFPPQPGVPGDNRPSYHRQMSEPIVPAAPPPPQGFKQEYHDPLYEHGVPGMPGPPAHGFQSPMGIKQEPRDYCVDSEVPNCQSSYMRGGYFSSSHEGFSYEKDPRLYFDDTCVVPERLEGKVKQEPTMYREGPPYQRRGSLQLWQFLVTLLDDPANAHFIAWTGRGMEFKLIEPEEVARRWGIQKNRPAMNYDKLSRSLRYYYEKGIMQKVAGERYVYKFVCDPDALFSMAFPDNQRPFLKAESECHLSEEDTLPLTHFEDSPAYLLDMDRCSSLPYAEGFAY

Turning to AACGTA, the binding signal in experiment [1] was 1.06 fold enrichment (6-mer frequency, TF over GST control); in [2], 1.05 fold enrichment (6-mer frequency, TF over GST control); in experiment [3] it was 1.02 fold enrichment (6-mer frequency, TF over GST control); in [4], 1.04 fold enrichment (6-mer frequency, TF over GST control); in [5] it was 1.02 fold enrichment (6-mer frequency, TF over GST control); in [6], 1.01 fold enrichment (6-mer frequency, TF over GST control). Further, the binding signal in [7] is 1.11 fold enrichment (6-mer frequency, TF over GST control); in experiment [8], 1.04 fold enrichment (6-mer frequency, TF over GST control); in experiment [9] it was 1.03 fold enrichment (6-mer frequency, TF over GST control); in experiment [10], 1.02 fold enrichment (6-mer frequency, TF over GST control); in experiment [11], 1.03 fold enrichment (6-mer frequency, TF over GST control); in experiment [12], 1.01 fold enrichment (6-mer frequency, TF over GST control). Also, the binding signal was 1.01 fold enrichment (6-mer frequency, TF over GST control) in experiment [13] and 1.06 fold enrichment (6-mer frequency, TF over GST control) in [14].
